# Out of some 320,000 compounds screened, about 2,100 (0.66%) were called active. Another 53% or so got no clear call; they are omitted. Calls come from the whole dose curve; as a rule, active = well fitted inhibition curve with a large enough effect in the signal ratio, with a control signal flat (not every such curve was filed as active); inconclusive = small, poorly fitted or top-dose-only effect, or effect the other way, or a change in a side signal; inactive = flat fitted curve, though single readings scatter; the % refers to the signal ratio. What follows is part of a selection rich in actives, with near analogues and random picks from the rest.
# Assay: qHTS Assay for Lipid Storage Modulators in Drosophila S3 Cells;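 for cell number change: cells counted by Cell Tracker Red CMTPX staining in the red channel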; for lipid storage change, negative = inhibition: % is set by controls: 0 for no effect and ±100 for the full control effect
# Conditions: BODIPY lipid droplet fluorescence, 18-24 h, cells fed with added oleic acid; cell number change: measured here: cell count max response; series mostly up to 46.1 µM; lipid storage change, negative = inhibition: at the top concentration
# How it was run: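 Drosophila S3 cells loaded with oleic acid (400 uM, as added) and compounds at several concentrations; lipid droplets imaged by 488-nm laser-scanning cytometry, 500–530 nm intensity and object ratio to cell channel. Percent activity normalized to 20 uM Triacsin C.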
# Potency is the fitted concentration of half-maximal effect.
Structure (SMILES),"lipid storage change, negative = inhibition",cell number change [%],outcome,Potency
O=C(OCCOCCN=C1NS(=O)(=O)c2ccccc21)c1ccncc1,–,0.489,inactive,–
Cc1ccc(Cn2ncc(Cl)c(Cl)c2=O)cc1,-3.59% (inactive),1.44,–,–
C/C(=N\O)C1CC(CC(=O)O)C1(C)C (stereo not given),–,4.13,–,2.06 µM (active)
CCOc1ccc(C(=O)COC(=O)c2nn(CC)c(=O)c3ccccc23)cc1,-1.33% (inactive),18.9,–,–
c1ccc(-c2csc3ncnc(NCc4ccccn4)c23)cc1,-14.3% (inactive),-13.1,–,–
Cc1ccc(S(=O)(=O)N(CC(=O)NCCSc2ccccn2)c2cc(C)cc(C)c2)cc1,-21.1% (inactive),-8.96,–,–
COc1ccc(/C=N/NC(=O)CCN2CCCCC2c2cccnc2)cc1Cn1cc([N+](=O)[O-])cn1 (stereo not given),-4.04% (inactive),-16.7,–,–
Cc1c(C(=O)N(CCC#N)c2ccccc2)sc2nc3n(c(=O)c12)CCCC3,-10.6% (inactive),7.46,–,–
Cc1ccc(N2C(=O)C3C4C=CC(CC4)C3C2=O)c([N+](=O)[O-])c1 (stereo not given),6.13% (inactive),–,–,–
O=C(NCCc1ccc(F)cc1)Nc1ccc([N+](=O)[O-])cc1,–,18.2,–,13 µM (active)
COCCCNC(=O)CSc1nc2ccccc2c(=O)n1Cc1ccc2c(c1)OCO2,23.2% (inactive),-4.93,–,–
CCc1ccc(C(=O)c2oc3nc(C)cc(C)c3c2N)cc1,–,-19.5,–,25.9 µM (active)
O=C(NC1CCCC1)C(c1ccncc1)N(C(=O)Cc1cccs1)c1ccc(F)cc1 (stereo not given),–,3.33,–,29.1 µM (active)
CN(C)S(=O)(=O)Nc1ccccc1F,-12.4% (inactive),-0.564,–,–
O=C(CCCCCNC(=O)c1ccccc1)N/N=C/c1ccco1,–,–,inactive,–
Nc1nc2c(C(=O)N3CCOCC3)nnn2c2ccccc12,5.07% (inactive),6.42,–,–
COc1ccc(OC)c(CN2CCN(C(=O)c3ccc(S(=O)(=O)Nc4ccccc4F)cc3)CC2)c1,–,-20.6,–,13 µM (active)
CCOC(=O)CNC(=O)CSc1nnc(-c2ccco2)n1Cc1ccco1,13.7% (inactive),-21.7,–,–
Cc1ccc(S(=O)(=O)N2CCN(C3CCN(Cc4ccccc4)CC3)CC2)cc1,6.16% (inactive),-12.2,–,–
CCOc1ccc(NC(=O)CCC(=O)NNC(=O)c2ccc(Br)o2)cc1,–,5.86,–,6.51 µM (active)
O=C(CCCN1C(=O)/C(=C/c2cccs2)SC1=S)NNC(=O)c1ccccc1O,–,-24.1,–,6.51 µM (active)
CC(C)c1nnc(SCC(=O)N2CCOCC2)n1C,-0.0362% (inactive),3.98,–,–
Cc1ccc2c(c1)S/C(=C/c1ccc[n+](CCO)c1)N2C,-3.25% (inactive),5.41,–,–

Structure (SMILES),"lipid storage change, negative = inhibition",cell number change [%],outcome,Potency
Cn1c2c(c(=O)n(C)c1=O)C(NC(=O)c1cccs1)(C(F)(F)F)C(=O)N2 (stereo not given),-10.5% (inactive),-6.48,–,–
CCOC(=O)CC(=O)CSc1nc2c(sc(=S)n2-c2ccccc2)c(=O)[nH]1,-9.14% (inactive),3.4,–,–
O=C(COc1ccccc1)NNC(=S)NC(=O)c1ccc(Cl)cc1Cl,3.86% (inactive),-11.7,–,–
COc1ccccc1N(CCC#N)C(=O)CSc1nc(-c2ccccc2)cn1N,21.1% (inactive),-6.12,–,–
COc1ccc(N2CCN(C(=O)COC(=O)c3ccco3)CC2)cc1,-1.86% (inactive),6.24,–,–
COCCCNC(=O)Cc1c(C)c2cc3c(cc2oc1=O)OC(C)(C)CC3,–,-2.78,inactive,–
O=C(NCc1csc2ccc(Cl)cc12)Nc1ccccc1,-4.18% (inactive),-21.1,–,–
CCCCN(C(=O)C1CC(=O)N(c2ccc(C)cc2)C1)c1c(N)n(CCC)c(=O)[nH]c1=O (stereo not given),–,-1.39,–,20.6 µM (active)
c1ccc(-c2csc3ncnc(NCC4COc5ccccc5O4)c23)cc1 (stereo not given),–,-33.8,–,1.84 µM (active)
COc1ccc(NC(=O)c2cccc(N3C(=O)C4C5C=CC(C5)C4C3=O)c2)c(OC)c1 (stereo not given),–,-15.9,inactive,–
COc1ccc(NC(=O)CN2CCCN(S(=O)(=O)c3ccc(F)cc3)CC2)c(OC)c1,–,0.557,inactive,–
COC(=O)c1sccc1NC(=O)COc1ccc(F)cc1Cl,16.3% (inactive),0.149,–,–
CCCCC1=CC2=CC(=O)C(C)(OC(=O)CC)C(=O)C2=CN1CCCCO (stereo not given),0.621% (inactive),9.55,–,–
Cc1c(Cc2ccccc2)c(=O)oc2cc(OCC(=O)N3CCC(C(N)=O)CC3)ccc12,-27.3% (inactive),23.5,–,–
CCc1ccc(S(=O)(=O)N(C(=O)c2ccncc2)c2ccc(OC(=O)c3ccncc3)cc2)cc1,–,-8,–,18.4 µM (active)
CCCCCn1c(=O)[nH]c2cc(C(=O)N3CCN(CC)CC3)ccc2c1=O,–,–,inactive,–
COc1ccc(N(C(=O)c2snc(C(N)=O)c2N)C(C(=O)NC2CCCC2)c2cc(OC)ccc2OC)c(OC)c1 (stereo not given),–,-0.901,inactive,–
COc1ccc(C(c2c(NC(=O)c3ccco3)sc(C)c2C)N2CCOCC2)cc1OC (stereo not given),8.2% (inactive),-1.23,–,–
CNc1cc([N+](=O)[O-])ccc1N/C=C/C(=O)c1cccs1,-0.527% (inactive),-14.6,–,–
CC(=O)Nc1ccc(NC(=O)C2CC(=O)Nc3nc4ccccc4n32)cc1 (stereo not given),9.73% (inactive),-1.64,–,–
CCOc1ccc2c(c1)C(C)=CC(C)(C)N2S(=O)(=O)c1ccc(NC(C)=O)cc1,–,-18.1,–,7.31 µM (active)
CC(C(=O)NC1CCCCC1)N1C(=O)C2C3C=CC(C3)C2C1=O (stereo not given),–,-1.76,–,1.84 µM (active)
CCOC(=O)[C@H]1[C@H]2COc3cc(OC)ccc3[C@@H]2N2C(=O)c3cc(F)c(F)cc3NC(=O)[C@@]12C,–,-3.7,–,6.51 µM (active)

Structure (SMILES),"lipid storage change, negative = inhibition",cell number change [%],outcome,Potency
COc1cc(/C=C(/C(=O)c2cccs2)c2nc3ccccc3[nH]2)ccc1O,–,-19,inactive,–
O=C(O)CCN=C1CCCc2ccccc2N1,1.94% (inactive),-7.32,–,–
OC1(CN2CCOCC2)C2CN3CCN(C2)CC1(c1ccccc1)C3 (stereo not given),5.96% (inactive),10,–,–
CCCCn1c(SCC(=O)N2CCc3ccccc32)nnc1-c1ccncc1,-8.27% (inactive),-7.69,–,–
CCCCn1c(SCC(=O)NCc2ccco2)nnc1-c1ccco1,-2.67% (inactive),-17,–,–
COc1ccc(C(C)=O)cc1COC(=O)CNC(=O)c1ccc(Cl)cc1,–,-0.097,inactive,–
COc1ccc(S(=O)(=O)NCC2CCCN(C(=O)C=C(C)C)C2)cc1 (stereo not given),0.395% (inactive),-5.61,–,–
NC(=O)N/N=C/C=C/c1ccccc1,-3.42% (inactive),-8.08,–,–
O=C(N1CCCCC1)C12CC3CC(C1)CC(C(=O)N1CCCCC1)(C3)C2,–,5,inactive,–
CS(=O)(=O)N(Cc1ccccc1)c1ccc(C(=O)N2CCc3ccccc3C2)cc1,-15.5% (inactive),13.2,–,–
CC(C(=O)N1CCCC1)N(c1ccccc1)S(C)(=O)=O (stereo not given),18.2% (inactive),-11.5,–,–
CCCn1cc2c(c1-c1ccc(C)cc1)c(=O)n(C)c(=O)n2C,-9.64% (inactive),4.81,–,–
O=C(c1cc(-c2ccc(Cl)cc2)on1)N1CCN(c2ccc(F)cc2)CC1,–,8.11,–,20.6 µM (active)
CS(=O)(=O)NN1C(=O)c2ccccc2NC1c1c[nH]c2ccccc12 (stereo not given),–,15.5,inactive,–
O=C(c1ccc(C(F)(F)F)cc1)C1CCCN(Cc2cccn2-c2ncccn2)C1 (stereo not given),17.2% (inactive),20.4,–,–
c1ccc(-c2nnc(-c3ccccc3)o2)cc1,-1.7% (inactive),0.828,–,–
C=CCSc1nc(C)cc2c1C(=O)OC2,-1.91% (inactive),-10,–,–
COc1ccc(CCNC(=O)c2ccc(=O)[nH]c2)cc1OC,6.46% (inactive),10.1,–,–
CCCOc1cccc(C2/C(=C(/O)c3ccncc3)C(=O)C(=O)N2CCCN(C)C)c1 (stereo not given),–,-3.79,inactive,–
COc1ccc(C2=NC(c3ccccc3)CO2)cc1 (stereo not given),–,-8.42,inactive,–
CCCn1nc(C(=O)N2CCc3ccccc3C2)c2ccccc2c1=O,4.01% (inactive),-8.58,–,–
Cc1cccc(N2CCN(c3ccc(N4C(=O)CCCC4=O)cc3[N+](=O)[O-])CC2)c1C,11.2% (inactive),4.71,–,–
COc1ccccc1NC(=O)C(C/C=C(/C)Cl)C(C)=O (stereo not given),9.77% (inactive),12.3,–,–

Structure (SMILES),"lipid storage change, negative = inhibition",cell number change [%],outcome,Potency
O=C(NC1CCCCCC1)C1CCN(S(=O)(=O)c2ccc(F)cc2)CC1,9.96% (inactive),-1.11,–,–
CSc1cccc(NC(=O)C2CCN(S(=O)(=O)c3ccc4c(c3)NC(=O)CO4)CC2)c1,–,–,inactive,–
CC1(C)Cc2cccc(OCC(=O)NCc3ccc(F)cc3)c2O1,20.4% (inactive),2.51,–,–
CC(=O)N1CCc2cc(Br)cc(S(=O)(=O)NCCCN3CCC(C)CC3)c21,-1.66% (inactive),6.06,–,–
COc1ccc(CCNC(=O)CCCn2c(=O)c3cccn3c3cccnc32)c(OC)c1,–,-19.3,–,16.4 µM (active)
COc1ccc(CC(=O)Nc2cc(S(=O)(=O)N3CCCCC3)ccc2C)cc1OC,-0.673% (inactive),-3.08,–,–
COc1ccc(N(C(=O)c2snc(C(N)=O)c2N)C(C(=O)NC2CCCCC2)c2ccc(F)cc2)c(OC)c1 (stereo not given),–,–,–,13 µM (active)
CCC(C)N(C(=O)Cn1nnc(-c2ccc(F)cc2)n1)C1CCS(=O)(=O)C1 (stereo not given),18.3% (inactive),8.11,–,–
O=C(Nc1ccccc1Cl)c1ccccc1,–,0.403,inactive,–
COc1cccc(C(=O)NCCS(=O)(=O)NCCc2ccc(OC)c(OC)c2)c1,–,–,inactive,–
O=C(NC(CCl)c1ccccc1)c1ccc(Cl)cc1 (stereo not given),1.15% (inactive),13.4,–,–
O=C(c1ccc(F)cc1)C1CCN(C(=O)Nc2ccc(F)cc2F)CC1,12.9% (inactive),14.5,–,–
Cc1ccc(-c2nc(C)sc2CC(=O)Nc2cccc(C)c2C)cc1,0.0243% (inactive),6.08,–,–
O=C(Nc1cccc(Br)c1)c1ccc(CSc2ccccc2)cc1,-18.6% (inactive),-13.3,–,–
CC(=O)N1N=C(c2ccc(Cl)cc2)CC1c1ccco1 (stereo not given),26.9% (inactive),10.2,–,–
O=C(c1c[nH]c(C(=O)C(Cl)(Cl)Cl)c1)c1ccccc1F,-19.6% (inactive),-11.6,–,–
Cc1ccc(NC(=S)N2CCN(Cc3ccccc3)CC2)c(C)c1,12.5% (inactive),7.65,–,–
CC(C(=O)Nc1ccc2nccnc2c1)N1C(=O)C2C3C=CC(C3)C2C1=O (stereo not given),6.01% (inactive),0.122,–,–
Cc1cccc(CN2CCC(C(=O)Nc3cccc(-c4cccc(F)c4)c3)CC2)n1,-11.7% (inactive),–,–,–
COC(=O)c1c(NC(=O)C2CC2)sc2c1CCN(C(C)=O)C2,–,–,inactive,–
Cc1c(N)cc(N)cc1C(=O)O,-21.6% (inactive),–,–,–
Cc1c([N+](=O)[O-])c([N+](=O)[O-])nn1CC(=O)NCCc1ccccc1,–,2.95,inactive,–
COc1cccc(-c2nn(-c3ccc(C)cc3)cc2C(=O)N(C)CC(=O)Nc2cccc(F)c2)c1,–,-27.2,–,6.51 µM (active)
